Assay results reported in the supplement of paper PMC11577813, “Eurasian spruce bark beetle detects lanierone using a highly expressed specialist odorant receptor, present in several functional sensillum types” (BMC Biology, 2024).
± gives the standard deviation of the averaged measurements.

System: lanierone-responsive B-neuron OSN class (ItypOR36)
Assay: net action potential response of lanierone B-neuron (blank-subtracted) (spikes/s (Hz)); higher = stronger excitation
Conditions: 10 µg on filter paper, neuron: B neuron (small spike amplitude)
Description: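 Single sensillum recordings from antennal olfactory sensilla of live adult Ips typographus. Each compound was 10 µg in paraffin oil, delivered as a 0.5 s puff. Net response = spikes in the first 0.5 s of response minus the 0.5 s pre-stimulus count, doubled to give Hz, with blank response subtracted. Values are for the small-spike lanierone-responsive B-neuron (putatively expressing ItypOR36), recorded in sensilla co-housing the A-neuron class; N = 1-4, averaged.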

[1] = co-localized A-neuron class: (4S)-cis-verbenol
[2] = co-localized A-neuron class: (5S,7S)-trans-conophthorin
[3] = co-localized A-neuron class: (+)-isopinocamphone
[4] = co-localized A-neuron class: (+)-trans-4-thujanol
[5] = co-localized A-neuron class: ipsdienol
[6] = co-localized A-neuron class: myrcene
[7] = co-localized A-neuron class: p-cymene

## Cc1ccc(C(C)C)cc1 [p-Cymene]
[1]
  net action potential response: -3.33 ± 3.1
[2]
  net action potential response: 0.5 ± 2.5
[3]
  net action potential response: -2 ± 3.5
[4]
  net action potential response: -1.5 ± 4.4
[5]
  net action potential response: -1.33 ± 5
[6]
  net action potential response: 4
[7]
  net action potential response: -3.33 ± 5.8

## C=CC(O)CCCCC (racemic) [(±)-1-Octen-3-ol]
[1]
  net action potential response: -6.67 ± 5
[2]
  net action potential response: -0.5 ± 2.5
[3]
  net action potential response: -2 ± 4
[4]
  net action potential response: 0 ± 1.6
[5]
  net action potential response: -3.33 ± 1.1
[6]
  net action potential response: 4
[7]
  net action potential response: 0.667 ± 3.1

## CC1=CCC(C(C)C)=CC1 [γ-Terpinene]
[1]
  net action potential response: -2 ± 5.3
[2]
  net action potential response: 0.5 ± 6
[3]
  net action potential response: -0.667 ± 6.1
[4]
  net action potential response: -0.5 ± 1.9
[5]
  net action potential response: 0 ± 6
[6]
  net action potential response: -6
[7]
  net action potential response: -4 ± 3.5

## C=CCc1ccc(OC)c(OC)c1 [Eugenol methyl ether]
[1]
  net action potential response: 0 ± 8.7
[2]
  net action potential response: -3 ± 5
[3]
  net action potential response: 4.67 ± 9
[4]
  net action potential response: -2 ± 1.6
[5]
  net action potential response: -1.33 ± 5
[6]
  net action potential response: 0
[7]
  net action potential response: -3.33 ± 9.4

## CC1=C[C@@H](O)[C@H]2C[C@@H]1C2(C)C [(-)-trans-Verbenol]
[1]
  net action potential response: -1.33 ± 9
[2]
  net action potential response: -3.5 ± 6
[3]
  net action potential response: 1.33 ± 2.3
[4]
  net action potential response: -2 ± 2.8
[5]
  net action potential response: 2 ± 4
[6]
  net action potential response: -4
[7]
  net action potential response: -2 ± 9.2

## C=C1CCC2CC1C2(C)C (stereo not drawn) [(-)-β-Pinene]
[1]
  net action potential response: -0.667 ± 7.6
[2]
  net action potential response: 3.33 ± 3.1
[3]
  net action potential response: -3.33 ± 4.6
[4]
  net action potential response: -3 ± 4.2
[5]
  net action potential response: 0 ± 6
[6]
  net action potential response: -8
[7]
  net action potential response: 0 ± 7.2
